Wee1 stabilizer: inhibitors of human Wee1 degradation. AID 1321. HeLa Luc-Wee1K328M stability, luciferase luminescence; 100% = proteasome inhibitor MG132 effect. reporter increase, % at 5 µM. 220,000 compounds, 1.2% hits. P30291;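 active = activation above the mean of all tested compounds plus 3 SD, set per screening run, cut at about 8.8% in these data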;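 also: cells exposed to compound for 20 h before luminescence read; 0% = DMSO alone and 100% = MG132 at 30 µM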
Target sequence (P30291 whole entry K328M): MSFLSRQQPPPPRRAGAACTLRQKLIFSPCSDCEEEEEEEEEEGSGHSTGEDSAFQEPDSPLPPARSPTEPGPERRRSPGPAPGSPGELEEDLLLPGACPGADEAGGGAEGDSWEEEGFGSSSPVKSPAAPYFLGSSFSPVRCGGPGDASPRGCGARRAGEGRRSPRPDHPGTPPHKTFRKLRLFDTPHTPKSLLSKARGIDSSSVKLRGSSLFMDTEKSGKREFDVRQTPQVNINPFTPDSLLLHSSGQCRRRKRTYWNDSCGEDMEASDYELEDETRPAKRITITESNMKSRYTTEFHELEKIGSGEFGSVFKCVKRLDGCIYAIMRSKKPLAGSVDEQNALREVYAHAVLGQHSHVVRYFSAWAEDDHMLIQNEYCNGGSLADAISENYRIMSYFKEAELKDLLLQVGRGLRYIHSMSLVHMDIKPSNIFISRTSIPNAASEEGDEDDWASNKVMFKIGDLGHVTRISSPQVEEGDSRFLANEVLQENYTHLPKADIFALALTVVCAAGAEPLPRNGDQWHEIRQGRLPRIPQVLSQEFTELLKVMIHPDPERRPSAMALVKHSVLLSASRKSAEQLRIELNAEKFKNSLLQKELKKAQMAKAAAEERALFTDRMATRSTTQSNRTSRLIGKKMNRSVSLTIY
HMGR II inh: blocks class II HMG-CoA reductase of Enterococcus faecalis; 190,000 compounds, 0.41% hits; purified E. faecalis HMGR, NADPH absorbance 340 nm kinetic; inhibition, % at 10 µM;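 active = inhibition above a set limit, the median over all tested compounds plus 3 SD, cut at about 9.5% in these data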;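 also: enzyme runs in reverse so mevalonate oxidation gives rising NADPH absorbance; 0% = complete reaction with DMSO and 100% = background rate lacking mevalonate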
Arbovirus inh: antivirals against arbovirus infection. arbovirus infection cell-based antiviral screen. inhibition, % at 10 µM. 200,000 compounds, 0.37% hits; in the data active = inhibition above about 30%
Hsp70 activator: Hsp70 transcriptional activation, primary screen; activation, % at 10 µM; HeLa Hsp70 promoter luciferase reporter, luminescence; scaled: vehicle 0, proteasome-inhibitor control 100%; 200,000 compounds, 0.04% hits;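 active = activation above the mean across all tested compounds plus 3 SD, cutoff set per campaign, cut at about 5.5% in these data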;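 also: 100% = MG132 at 30 µM as the positive control and 0% = DMSO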
PKD1 inh: inhibitors of human PKD1 kinase. Q15139. PKD1 kinase fluorescence polarization assay. inhibition, % (no concentration beside the values). 200,000 compounds, 0.056% hits; in the data active = inhibition above about 50%
Starred values were filed as active, the others as inactive; · = not tested or not shown. Hits are enriched below; roughly 2% of the tested compounds scored in any of these assays.

SMILES	Wee1 stabilizer	HMGR II inh	Arbovirus inh	Hsp70 activator	PKD1 inh
CCC(=O)Nc1sc(C(=O)Nc2ccccc2OC)c(C)c1C(=O)OC	3	1	0	0	-2
O=C(NN=C1CCCC1)c1n[nH]c2c1CCCC2	0	2	11	0	-9
O=C(CCC(=O)Nc1ccccc1)NNC(=O)C(c1ccccc1)c1ccccc1	0	-3	-2	0	1
COc1ccc(C/C(C)=N/NS(=O)(=O)c2ccc(Br)cc2)cc1	2	15*	1	0	9
COc1ccc(C/C(C)=N/NC(=O)c2ccc(Cl)cc2)cc1	0	10*	19	0	-2
O=C(CCc1nc2ccccc2[nH]1)Nc1ccccc1	3	-4	7	0	-11
COc1cc(CC(NC(C)=O)C(=O)NC2CCN(C(=O)C3CC3)CC2)cc(OC)c1 (configuration not stated)	1	9.6*	1	0	-5
CN(Cc1ccccc1)CC(O)COc1ccc(CNCCCOc2cccnc2)cc1 (configuration not stated)	8.9*	-8	-31	0	1
CCOc1ncnc2c1sc1nc(C)cc(C)c12	1	·	·	·	·
COc1cc(C2C(C#N)=C(N)OC3=C2C(=O)CC(C)(C)C3)cc([N+](=O)[O-])c1O (configuration not stated)	9.7*	·	·	·	·
O=C(Nc1scc(-c2cccs2)c1C(=O)O)c1cccs1	-2	0	50*	0	-7
CC(C)OC(=O)NC(C)(C)COC(=O)Nc1cccc(Cl)c1	-2	16*	4	0	0
COc1cc(OC)nc(/N=C/N(C)C)n1	33*	6	8	0	-3
CCn1cc(C(=O)OCC(=O)Nc2c(C)cccc2C)c(=O)c2ccc(C)nc21	-3	-6	3	0	-2
Cc1cccc(OCCNc2cc(N3CCN(CCO)CC3)ccc2[N+](=O)[O-])c1	6	-3	-35	0	9
COc1cc2c(cc1OC)CN(c1nc(-c3cccnc3)nc3ccccc13)CC2	10*	-3	-28	0	-4
Cc1ccc(S(=O)(=O)N2CCOCC2)cc1NC(=O)CN(C)C1CCS(=O)(=O)C1 (configuration not stated)	9.0*	·	·	·	·
Nc1nc(CN2CCCCCC2)nc(Nc2ccccc2)n1	-1	-7	9	0	16
c1ccc(-c2nc(C3CCCCC3)no2)cc1	-3	-6	-3	0	-1
O=C1NCCn2ccc(=O)cc21	13*	·	·	·	·
CC1(C)C2CCC(C2)C1(C)NC(=O)CNCc1cccs1 (configuration not stated)	-2	1	30*	0	-4
COc1ccc(NC(=O)N(Cc2cc3ccc(OC)cc3[nH]c2=O)CC2CCCO2)cc1 (configuration not stated)	4	17*	-24	0	-8
Cc1ccc(NC(=O)CCn2nnc3ccccc32)cc1	4	2	-1	0	-4
CCOC(=O)C1C(=O)NC(c2ccccc2)=NC1c1cccc(Br)c1 (configuration not stated)	1	-3	2	0	-1
O=[N+]([O-])c1cc(/C=N\Nc2nc(-c3ccccc3)cs2)ccc1O	-2	0	48*	0	5
SMILES	Wee1 stabilizer	HMGR II inh	Arbovirus inh	Hsp70 activator	PKD1 inh
Cc1ccccc1CC1(CO)CCCN(Cc2ccn[nH]2)C1 (configuration not stated)	-1	-5	-3	0	-4
Cc1c(Cl)cccc1NC(=O)COC(=O)c1c2c(nc3ccccc13)CCN(Cc1ccccc1)C2	2	-6	26	0	-6
COc1ccc(C2C(C(=O)N3CCCCC3)CC(=O)N2c2ccc(OC)cc2)cc1 (configuration not stated)	2	-3	3	0	-5
O=C(O)c1ccccc1CSc1nc2ccccc2n1Cc1ccccc1C(=O)O	-2	11*	8	0	-1
CC(OC(=O)CCc1nc2ccccc2[nH]c1=O)c1ccccc1 (configuration not stated)	11*	-3	-5	0	-3
Cc1ccc(C2=NN(S(=O)(=O)c3ccccc3)C(c3ccccc3O)C2)cc1 (configuration not stated)	0	-6	-33	-1	-6
OCCC1CN(Cc2cn[nH]c2C2CCCCC2)CCN1C1CCCCC1 (configuration not stated)	-1	-2	2	0	-2
COc1ccc(S(=O)(=O)NNC(=O)c2ccc(-n3c(C)ccc3C)cc2)cc1	1	·	·	·	·
CCOCCCNS(=O)(=O)c1ccc(NC(=O)C2CC(=O)N(c3ccc(C)cc3)C2)cc1 (configuration not stated)	6	0	7	0	-2
Cc1cccc(Cn2c(=O)n(CCCC(=O)NCc3ccco3)c(=O)c3ccccc32)c1	-1	-1	-18	-1	-4
Cc1ccc(Cl)cc1N=C(N)N=C(N)N	3	15*	9	0	1
O=[N+]([O-])c1cccc(/C=C/c2ccccn2)c1	10.0*	·	·	·	·
CC(C)(C)NC(=O)NC(=O)COc1ccc(Br)cc1Br	9.8*	-5	-3	0	-8
CC1/C(=N/O)CC(c2ccccc2)NC1c1ccccc1 (configuration not stated)	3	-5	3	0	-2
Cc1cc(C)nc(SCCn2c(N3CCOCC3)nc3c2c(=O)[nH]c(=O)n3C)n1	-2	12*	9	0	-2
CCOC(=O)c1c(-c2cccs2)csc1NC(=O)c1ccncc1	1	-3	-2	0	8
O=C(NC1CCCCC1)C1c2ccccc2C(=O)N1Cc1ccc2c(c1)OCO2 (configuration not stated)	-4	-5	7	0	3
COc1ccc(CC(NC(C)=O)C(=O)NC2CCN(c3c(Cc4ccccc4)c(C)nc4ncnn34)CC2)c(OC)c1 (configuration not stated)	-1	-2	-5	0	-1
COc1ccc(NC(=O)C2CC(=O)N/C(=N/N=C/c3ccco3)S2)cc1 (configuration not stated)	9.4*	·	·	·	·
Cc1oc(-c2cccs2)[n+]([O-])c1C	0	-1	5	0	-8
COc1ccc(OC)c(CC(NC(C)=O)C(=O)NC2CCN(c3cc(C)nc4ncnn34)CC2)c1 (configuration not stated)	-1	9.7*	3	0	-6
Cc1ccc(NC(=O)CN2C(=O)C3C4C=CC(C4)C3C2=O)cc1S(=O)(=O)N(C)C (configuration not stated)	-2	-8	-10	0	-5
Cc1ccccc1-c1oc(C)c(C)[n+]1[O-]	-3	15*	2	0	-1
OCCNc1nc(Nc2ccccc2)nc2ccccc12	-1	-5	34*	0	13
Cn1nnnc1SCC(=O)Nc1ccccc1C(N)=O	-2	0	8	1	1
O=C(CCCn1c(=O)[nH]c2ccsc2c1=O)N1CCN(c2ccccn2)CC1	11*	-5	0	0	-10
COC(=O)c1sc(S(=O)(=O)Nc2ccc(C)c(C)c2)c(C(=O)OC)c1C	2	1	9	0	4
O=C(CS(=O)Cc1ccccc1Cl)Nc1ccccc1Cl (configuration not stated)	0	3	0	0	-8
